Compound activity deposited in PubChem by several laboratories.
Shown are actives, neighbours in structure and some others; about 0.9% of the full set was active somewhere.
RecA splice inh – Mtb RecA intein splicing inhibitors, primary screen, biochemical, fluorescence, HTS. Protein RecA (Mycobacterium tuberculosis (strain ATCC 25618 / H37Rv)), P9WHJ3. cell-free RecA intein splicing. inhibition, % (no concentration beside the values). hit rate 0.75% among 290,000. AID 2221, 2009; in the data active means inhibition above about 30%;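 further: 0% = vehicle wells and 100% = reference inhibitor control wells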
Mtb UGM inh – M. tuberculosis UGM enzyme inhibitors, primary screen, biochemical, fluorescence polarization, single point | inhibition, % at 10 µM | UDP-galactopyranose mutase (Mycobacterium tuberculosis (strain ATCC 25618 / H37Rv)), … | purified UGM, fluorescence polarization probe displacement | hit rate 0.06% among 320,000; in the data active means inhibition above about 10%, passing the limit was not always enough
Target sequence (P9WIQ1 whole entry, looked up): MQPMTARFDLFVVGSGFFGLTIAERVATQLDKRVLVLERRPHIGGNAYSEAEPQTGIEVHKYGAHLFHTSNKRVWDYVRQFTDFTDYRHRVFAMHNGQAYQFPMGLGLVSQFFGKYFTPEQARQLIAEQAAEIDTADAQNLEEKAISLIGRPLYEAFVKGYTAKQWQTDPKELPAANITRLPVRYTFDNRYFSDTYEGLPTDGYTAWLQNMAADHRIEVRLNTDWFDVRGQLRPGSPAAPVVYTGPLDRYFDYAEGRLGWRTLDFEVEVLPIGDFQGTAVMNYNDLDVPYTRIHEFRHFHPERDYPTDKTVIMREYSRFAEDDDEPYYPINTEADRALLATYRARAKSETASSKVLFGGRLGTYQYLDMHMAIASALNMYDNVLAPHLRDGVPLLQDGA
FadD28 FP inh – inhibitors of FadD28 bisubstrate probe binding, primary screen, biochemical, fluorescence polarization, single point; hit rate 0.22% among 360,000; inhibition, % at 12.5 µM; in the data active means inhibition above about 8.5%, passing the limit was not always enough
Mtb BioA inh – M. tuberculosis BioA enzyme inhibitors, primary screen, biochemical, plate reader, single point, HTS; purified M. tuberculosis BioA enzyme; hit rate 0.096% among 360,000; inhibition, % at 9.99 µM; 7,8-diaminopelargonic acid synthase BioA (Mycobacterium tuberculosis); in the data active means inhibition above about 40%
Rv3671c inh – Rv3671c serine protease inhibitors, primary screen, biochemical, fluorescence polarization, M. tuberculosis H37Rv. AID 2606, 2010. P9WHR9. hit rate 0.048% among 320,000. inhibition, % at 5.96 µM; in the data active means inhibition above about 38%;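 further: extracellular domain of Rv3671c used as enzyme; 0% = enzyme with DMSO and 100% = no enzyme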
TcdB inh – TcdB glycohydrolase inhibitors, primary screen, biochemical, single point, plate reader; Toxin B (Clostridioides difficile), P18177; TcdB glycohydrolase enzymatic assay; inhibition, % at 9.99 µM; hit rate 0.24% among 350,000; AID 652162, 2013; in the data active means inhibition above about 10%
GFP chromophore – counter-screen: blocks GFP chromophore formation, dose response, counter-screen, biochemical, fluorescence, homogeneous; hit rate 83% among 2,100; cell-free GFP chromophore formation; EC50, µM; shares compounds with RecA splice inh; call rule not given here
* hit, by the source's call; ? = inconclusive; nt = no result shown.

SMILES	RecA splice inh	Mtb UGM inh	FadD28 FP inh	Mtb BioA inh	Rv3671c inh	TcdB inh	GFP chromophore
O=c1[nH]c2ccc(Cl)cc2c(-c2ccccc2)c1SC(=S)N1CCOCC1	4	-1	-6	nt	0	nt	nt
COc1cc(-n2nc(C)c3c2OC(N)=C(C#N)C3c2ccccc2)c(Cl)c(Br)c1O (stereo not given)	72*	3	5	5	-5	nt	20*
C[C@@H]1CN([C@H](C)CO)C(=O)c2cc(NS(=O)(=O)c3ccc(Cl)cc3)ccc2O[C@H]1CN(C)S(=O)(=O)c1cccs1	nt	nt	nt	0	nt	1	nt
Cc1ccc(C(=O)NC(=S)NNS(=O)(=O)c2ccc(C)cc2)cc1	41*	4	-3	3	-3	nt	>38
CCCC(=O)OCCNc1cc(Sc2nc3ccccc3[nH]2)c2nonc2c1[N+](=O)[O-]	96*	-1	1	1	1	nt	0.96*
CC(C)C1C(C#N)=C(N)Oc2n[nH]c(-c3cccs3)c21 (stereo not given)	15	-1	-15	0	-8	nt	nt
C[C@@H]1CN([C@H](C)CO)C(=O)Cc2cc(NS(=O)(=O)c3cn(C)cn3)ccc2O[C@@H]1CN(C)Cc1ccc(Cl)c(Cl)c1	nt	nt	nt	1	nt	0	nt
C=CCc1cccc(C=Nc2c[nH]c(=O)[nH]c2=O)c1O	nt	4	2	-2	-11	-3	>38
O=C(Nc1ccc2ccccc2c1)c1cnccn1	5	2	-3	3	-9	nt	nt
O=C(C1CCOCC1)N1CC[C@@H]2[C@H]1c1cc(-c3ccc(F)cc3)ccc1N[C@@H]2CO	nt	nt	nt	0	nt	-1	nt
O=C(c1ccc2c(c1)OCO2)N1CC(=O)N2[C@@H](CO)[C@H](c3ccc(C#Cc4ccccc4)cc3)[C@@H]2C1	nt	nt	nt	nt	nt	-2	nt
CC(C)NC(=O)Nc1ccc2c(c1)CC(=O)N([C@H](C)CO)C[C@@H](C)[C@H](CN(C)Cc1ccc(-c3ccccc3)cc1)O2	nt	nt	nt	-1	nt	-1	nt
O=c1[nH]c2ccc(Cl)cc2c(-c2ccccc2)c1SC(=S)N1CCCCC1	40*	1	-11	nt	-8	nt	>38
CC(C)=CCC/C(C)=C/Cc1c(O)ccc(C(=O)/C=C/c2ccc(O)cc2)c1O	44*	3	-6	-1	-61	-2	>38
CC(C)NC(=O)N1CC[C@@H]2[C@H]1c1cc(-c3cccc(F)c3)ccc1N(C)[C@@H]2CO	nt	nt	nt	3	nt	nt	nt
CCc1[nH]nc2c1C1(CCN(C(=O)c3ccccc3)CC1)C(C#N)=C(N)O2	67*	0	-3	nt	-5	0	29*
COc1ccc(N(C(=O)c2ccco2)S(=O)(=O)c2cccs2)cc1	33*	-1	-2	4	-2	nt	>38
COc1ccc(OC)c(N2C(=O)C(Cl)=C(N3CCCCC3)C2=O)c1	63*	3	-2	nt	4	nt	17*
CCOC(=O)C(C(=O)OCC)c1cc(Br)c2noc3c2c1C(=O)c1ccccc1-3	82*	0	3	nt	-1	nt	3.3*
CN(C)C(C(=O)NC1CCCCC1)c1ccc(Cl)cc1 (stereo not given)	-1	1	-4	0	2	nt	nt
COc1cc(C(=O)N2c3ccccc3CC2C)cc(OC)c1OC (stereo not given)	-1	-1	0	1	1	nt	nt
O=C(O)/C=C/C(=O)Nc1ccc(C2(c3ccc(NC(=O)/C=C/C(=O)O)cc3)c3ccccc3-c3ccccc32)cc1	71*	-4	-6	6	17	-4	27*
COCc1[nH]nc2c1C1(CCSCC1)C(C#N)=C(N)O2	74*	0	1	0	-14	nt	20*
COc1cc(-c2[nH]nc3c2C(c2ccco2)C(C#N)=C(N)O3)cc(OC)c1OC (stereo not given)	79*	-5	-6	nt	-1	-9	9.1*
O=C(O)c1cccc2c1-c1ccccc1/C2=N\Nc1ccccc1	4	0	?	0	-2	0	nt
SMILES	RecA splice inh	Mtb UGM inh	FadD28 FP inh	Mtb BioA inh	Rv3671c inh	TcdB inh	GFP chromophore
CC1(S(=O)(=O)O)CC(=O)c2ccccc2C1=O (stereo not given)	93*	-2	0	-1	-7	-2	4.3*
CCn1c(COc2cccc3ccccc23)nnc1SCC(N)=O	3	0	-3	nt	-3	nt	>38
CN(C)CCCNC(=O)C[C@H]1CC[C@@H]2[C@H](COc3ccc(NC(=O)c4ccc5c(c4)OCO5)cc3C(=O)N2C)O1	nt	nt	nt	2	nt	7	nt
CC(=O)N(c1ccccc1)C(C)c1nc(C#N)c(C#N)nc1C (stereo not given)	62*	-1	-2	0	3	1	38*
O=C1C(Cl)=C(N2CCCCC2)C(=O)N1c1ccccc1Cl	77*	0	0	-4	-6	nt	6.2*
O=C(c1ccncc1)N(c1ccc2oc3c(c2c1)CCCC3)S(=O)(=O)c1ccc(F)cc1	51*	-1	-1	nt	-14	1	4.1*
Cc1[nH]nc2c1C1(CCC3(CC1)OCCO3)C(C#N)=C(N)O2	74*	2	0	nt	5	-1	>38
O=S(=O)(c1ccccc1)c1ncc(C(F)(F)F)cc1Cl	63*	nt	0	0	nt	-1	25*
COc1ccccc1C(=O)Nc1ccc2c(c1)C(=O)N(C)[C@@H]1CC[C@@H](CC(=O)NCCc3ccncc3)O[C@@H]1CO2	nt	nt	nt	0	nt	nt	nt
CCOC(=O)N1CCC2(CC1)C(C#N)=C(N)Oc1n[nH]c(C)c12	80*	2	-3	-1	-4	nt	13*
O=C(NC1CCCC1)C(c1ccc(Cl)cc1)N(Cc1ccc(F)cc1)C(=O)CCl (stereo not given)	67*	-4	-1	nt	-3	nt	2.7*
COc1ccc(C(=O)/C(=C/c2cccs2)c2nc3ccccc3o2)cc1	46*	3	-3	-1	-7	nt	>38
COCC(=O)Nc1ccc2c(c1)[C@@H]1C[C@@H](CC(=O)NCc3ccccc3F)O[C@@H](CO)[C@@H]1O2	nt	nt	nt	-5	nt	0	nt
O=C(Cc1ccccc1)NNc1ccc2ccccc2c1	nt	2	0	nt	-3	1	nt
O=C(OCn1ncc(Br)c(Br)c1=O)c1ccccc1Cl	64*	3	1	-1	-9	1	1.8*
CC1CCc2c(sc3nc(C(C)(C)C)nc(N4CCN(C(=O)CCl)CC4)c23)C1 (stereo not given)	83*	1	-3	7	-3	0	0.96*
